High-throughput results: PubChem BioAssay, Broad Institute
Only some compounds are listed: those with a hit (about 8.1% of all), similar ones and a draw of the others.
Hedgehog inh – blocks Sonic Hedgehog signaling | Shh-LIGHT2 Gli-luciferase reporter, 30 h | 2.1% of 22,000 active | inhibition, % (no concentration beside the values);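 active = mean inhibition across valid replicates above about 65%, limit read from the data; inconclusive = mean under the limit, yet half or more replicates past it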;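 also: pathway switched on by Shh-conditioned medium diluted 1 in 25 in low serum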
MITF inh – inhibitors of MITF; TRPM1 promoter luciferase, luminescence, 24 h; inhibition, % (concentration not given with the values); 0.28% of 37,000 active; in the data active = inhibition above about 85%; inconclusive = no clear call, values can overlap the other calls; inactive = below about 68%;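 also: human melanocyte line stably carrying TRPM1 promoter luciferase reporter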
NOMO-1 viab – STK33 inhibitor candidate reducing NOMO-1 cell viability | NOMO-1 AML viability, CellTiter-Glo luminescence, 72 h | inhibition, % (concentration not given with the values) | 7.5% of 37,000 active | AID 2330; in the data active = inhibition above about 80%; inconclusive = no clear call, values can overlap the other calls
Starred values were filed as active, the others as inactive; ? = inconclusive; / = no result given.

SMILES | Hedgehog inh | MITF inh | NOMO-1 viab
Cn1c(SCC(=O)c2cc(C(C)(C)C)c(O)c(C(C)(C)C)c2)nnc1-c1ccncc1 | / | -10 | -4
O=C(O)CCNC(=O)Nc1ccccc1 | -12 | -2 | 9
CCC1(C)Cc2ccccc2-c2nc(NCCCO)n(-c3ccc(C)cc3)c(=O)c21 (stereo not given) | / | -10 | 45
C[C@@H]1CCCCO[C@@H](CN(C)C)[C@@H](C)CN([C@H](C)CO)C(=O)c2cc(NC(=O)Nc3ccccc3)ccc2O1 | -8 | -1 | 108*
COC(=O)c1ccccc1NC(=O)CSc1nc2ccc(C)cc2[nH]1 | / | 28 | -27
C[C@H]1CN([C@@H](C)CO)C(=O)Cc2cc(NC(=O)C3CCCCC3)ccc2O[C@H]1CN(C)CC1CCCCC1 | 27 | -11 | 22
C[C@H]1CN([C@@H](C)CO)C(=O)c2cccc(NC(=O)C3CCCCC3)c2O[C@H]1CN(C)S(=O)(=O)c1ccc(Cl)cc1 | 98* | 8 | 9
COc1ccc(-c2nnc(SCc3ccc([N+](=O)[O-])c(OC)c3)n2-c2ccccc2)cc1 | / | 18 | 41
C[C@@H]1CN([C@@H](C)CO)C(=O)Cc2cc(NS(=O)(=O)c3cccs3)ccc2O[C@@H]1CN(C)Cc1ccc(C(=O)Nc2ccccc2N)cc1 | / | 17 | 90*
C[n+]1cc(C(=O)NCCC[N+]2(C)CCCC2)ccc1/C=N/O | -10 | -10 | 34
C[C@@H]1CN([C@H](C)CO)C(=O)c2cccc(NC(=O)CCCCCC(=O)Nc3ccccc3N)c2O[C@@H]1CN(C)S(=O)(=O)c1ccccc1 | / | -2 | 47
CC1(C)CC(=O)c2c(SCCOC(=O)c3ccccc3Cl)sc(C#N)c2C1 | 7 | -2 | -8
COc1ccc(NC(=O)Nc2cccc3c2O[C@@H](CN(C)Cc2ccc(Cl)c(Cl)c2)[C@H](C)CN([C@@H](C)CO)C3=O)cc1 | -39 | 65 | 111*
C[C@H](CO)N1C[C@H](C)[C@@H](CN(C)S(=O)(=O)c2ccc(F)cc2)Oc2c(NC(=O)NC3CCCCC3)cccc2C1=O | -145 | 9 | 9
Cc1ccc(NC(=O)CSc2ncccn2)cc1Cl | / | -47 | -6
CC(C)NC(=O)Nc1cccc2c1O[C@H](CN(C)Cc1ccc(C(=O)Nc3ccccc3N)cc1)[C@H](C)CN([C@H](C)CO)C2=O | / | 3 | 119*
C=C1C(=O)O[C@@H]2C[C@@]3(C)CC(=O)C=C(C)C3C[C@H]12 (stereo not given in full) | 51 | 1 | 120*
Cc1ccc(S(=O)(=O)Nc2ccc3c(c2)C(=O)N([C@H](C)CO)C[C@@H](C)[C@H](CN(C)Cc2ccc(Oc4ccccc4)cc2)O3)cc1 | 50 | 12 | 84*
C#C[C@]1(O)CCC2C3CCc4cc(O)ccc4C3CC[C@@]21C (stereo not given in full) | -27 | 18 | 107*
C[C@H](CO)N1C[C@H](C)[C@@H](CN(C)CC2CCCCC2)Oc2c(NC(=O)C3CCCCC3)cccc2C1=O | 31 | 35 | 96*
CCc1cccc(C)c1NC(=O)COc1ccc(NC(C)=O)cc1 | / | -6 | -3
C[C@@H]1CCCCO[C@H](CN(C)Cc2ccc(C(=O)Nc3ccccc3N)cc2)[C@@H](C)CN([C@H](C)CO)C(=O)c2cc(NS(=O)(=O)c3cn(C)cn3)ccc2O1 | / | 2 | 40
COc1ccc2[nH]c(=O)c(CN(C)C(=O)c3cccc(Cl)c3)cc2c1 | / | -26 | 17
CCc1c(O)nc(SCC(=O)Nc2ccc(C(C)=O)cc2)[nH]c1=O | / | -48 | 25
Cc1cccc(N2C(=O)c3ccc(C(=O)Nc4c[nH]c(=O)[nH]c4=O)cc3C2=O)c1C | -15 | -27 | -13
SMILES | Hedgehog inh | MITF inh | NOMO-1 viab
Cn1c(SCC(=O)Nc2cc(C(F)(F)F)ccc2Cl)nnc1-c1cnccn1 | / | 8 | -13
COc1ccc(NC(=O)CSc2nc(C)c3c(n2)CCCC3)c([N+](=O)[O-])c1 | / | -6 | 26
C[C@H]1CN([C@@H](C)CO)C(=O)c2cccc(NS(=O)(=O)c3ccc(Cl)cc3)c2O[C@@H]1CN(C)Cc1ccc(-c2ccccc2)cc1 | -22 | 6 | 33
Cc1ccc2c(c1)-c1c(ssc1=S)C(C)(C)N2C(=O)C(C)C | / | 11 | 19
C[C@H]1CN([C@@H](C)CO)C(=O)Cc2cc(NC(=O)CCCN(C)C)ccc2O[C@H]1CN(C)Cc1ccc(Oc2ccccc2)cc1 | -9 | -5 | -15
Cc1cccc(NC(=O)c2cccc(C(=O)Nc3cccc(C)c3)c2)c1 | -51 | -13 | 23
O=C(CSc1nc2c(c(C(F)(F)F)n1)CCCC2)Nc1cccc(Cl)c1Cl | / | -11 | 11
CC1(O)CC(=O)c2c(ccc3c2C(=O)c2cccc(O)c2C3=O)C1 (stereo not given) | -29 | 11 | 95*
C[C@H]1CN([C@@H](C)CO)C(=O)c2cccc(NC(=O)C3CCCCC3)c2O[C@H]1CN(C)Cc1ccc(Cl)c(Cl)c1 | 24 | 0 | 49
C[C@@H]1CN([C@@H](C)CO)C(=O)c2cccc(NC(=O)C3CC3)c2O[C@H]1CN(C)Cc1ccc(Oc2ccccc2)cc1 | 2 | 27 | 100*
Oc1cc(O)cc(/C=C/c2ccc(O)c(O)c2)c1 | 82* | 94* | 113*
Cc1nc(CSc2nc3[nH]ncc3c(=O)n2-c2ccccc2)cs1 | / | -6 | 6
C[C@@H]1CN([C@H](C)CO)C(=O)c2cc(NC(=O)NC3CCCCC3)ccc2O[C@@H]1CN(C)Cc1ccc(C(=O)Nc2ccccc2N)cc1 | / | -9 | 99*
COc1cc2c(cc1NC(=S)NCc1ccco1)oc1ccccc12 | / | -6 | 93*
C[C@H](CO)N1C[C@H](C)[C@@H](CN(C)Cc2ccc(C(=O)Nc3ccccc3N)cc2)Oc2c(NS(=O)(=O)c3ccccc3)cccc2C1=O | / | -10 | 53
Cc1ccc(N(C(C)C(=O)Nc2ccc(I)cc2C)S(C)(=O)=O)cc1C (stereo not given) | / | 4 | 15
CN(CC(=O)Nc1ccc(F)c(Cl)c1)S(=O)(=O)c1ccc(F)cc1 | / | -8 | 2
CSc1sc(Cl)c2c1/C(=N\O)CC(C)(C)C2 | ? | 6 | 110*
CC(=O)O[C@@H]1[C@@H](O)C[C@@]2(C)C(CC[C@@H](C)C23Cc2c(O)cc4c(c2O3)CN([C@@H](CCC(=O)O)C(=O)O)C4=O)C1(C)C (stereo not given in full) | 12 | -6 | 15
C/C1=C/C[C@]2(C)C(=O)C(=O)C([C@H](C)CO)[C@H]2C/C=C(/C)[C@@H](O)CC/C(C)=C\CC1 (stereo not given in full) | 4 | -19 | 29
C=CCc1ccc(O[C@@H]2O[C@H](CO)[C@@H](O)[C@H](O)[C@H]2O)c(O[C@@H]2O[C@H](CO)[C@@H](O)[C@H](O)[C@H]2O)c1 | -5 | 10 | 120*
Cc1ccc(-c2csc3ncnc(SCC(=O)Nc4ccccc4F)c23)cc1 | / | -3 | 9
C[C@@H]1CN([C@H](C)CO)C(=O)Cc2cc(NC(=O)Nc3ccc4c(c3)OCO4)ccc2O[C@H]1CN(C)S(=O)(=O)c1ccc(F)cc1 | -16 | 3 | 18
COC(=O)c1ccccc1NC(=O)CN(c1ccc(C)c(Cl)c1)S(C)(=O)=O | / | 8 | 29
Cn1c(SCC(=O)N2CCc3ccccc32)nnc1-c1ccco1 | / | -1 | -14
SMILES | Hedgehog inh | MITF inh | NOMO-1 viab
CC(C(=O)Nc1cccc(Br)c1)N(c1ccc(Cl)cc1)S(C)(=O)=O (stereo not given) | / | 23 | 44
C[C@H](CO)N1C[C@H](C)[C@H](CN(C)CC2CCCCC2)Oc2ccc(NS(=O)(=O)c3ccc(F)cc3)cc2CC1=O | -10 | -7 | 104*
O=C(CC(NC1CC1)C(=O)O)c1ccc(Cl)cc1 (stereo not given) | -5 | -5 | 30
C[C@@H]1CN([C@H](C)CO)C(=O)c2cc(NC(=O)Nc3cccc4ccccc34)ccc2O[C@@H]1CN(C)Cc1ccc(C(F)(F)F)cc1 | 0 | 47 | ?
CCn1c(SCC(=O)c2ccc(OC)cc2)nnc1-c1ccc(Cl)cc1 | / | -17 | 12
C[C@@H]1CN([C@H](C)CO)C(=O)Cc2cc(N(C)C)ccc2O[C@@H]1CN(C)S(=O)(=O)c1cccs1 | 69* | 6 | 8
CCc1ccc2oc(-c3cccc(NC(=O)COc4ccccc4)c3)nc2c1 | / | -13 | 16
C[C@@H]1CN([C@H](C)CO)C(=O)c2cc(NC(=O)Cc3ccccc3)ccc2O[C@@H]1CN(C)Cc1ccc(C(=O)Nc2ccccc2N)cc1 | / | -29 | 105*
O=C(Nc1cccc([N+](=O)[O-])c1)Nc1nn(Cc2ccc(Cl)c(Cl)c2)cc1Cl | / | 6 | 24
